From PubChem BioAssay
DAX1 inh-1 = DAX1 (NR0B1) inhibition, primary screen; HEK293T StAR-luciferase reporter, SF-1/DAX-1 repression relief; inhibition, % at 6.8 µM; 370,000 compounds, 1.1% hits;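 active means inhibition above the mean over all tested compounds plus 3 SD, cut at about 3.6% in these data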;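 further: higher inhibition means more luminescence from relief of DAX-1 repression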
ssDAF12 agonist = activators of S. stercoralis DAF-12 nuclear receptor; HEK293 ssDAF-12/GRIP1 lit1-tk-luc reporter, luminescence; % of 3 µM dafachronic acid response; activation, % at 6.8 µM; 370,000 compounds, 1% hits; AID 652126;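 active means activation above the mean over all tested compounds plus 3 SD, cut at about 0.9% in these data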
DAX1 inh-2 = inhibitors of human orphan nuclear receptor DAX1 (NR0B1). P51843. HEK293 Gal4-DAX1 luciferase reporter, luminescence. inhibition, % at 6.75 µM. 340,000 compounds, 0.99% hits. AID 504766;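 active means inhibition above the mean over all tested compounds plus 3 SD, cut at about 4.2% in these data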;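 further: inhibition shows as a rise in luminescence from relieved DAX1 repression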
hgDAF-12 ag = hgDAF-12 agonism, primary luciferase screen. activation, % at 6.8 µM. 370,000 compounds, 1.8% hits. HEK293 GAL4-hgDAF12 UAS-luciferase reporter, agonist luminescence; normalized to butyrate control;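 active means activation above a cutoff set at the mean of all screened compounds plus 3 SD, cut at about 10% in these data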
hcDAF12 agonist = activators of H. contortus DAF-12 nuclear receptor. HEK293 hcDAF-12 lit1-tk-luc reporter, luminescence; 0% DMSO, 100% Δ7-dafachronic acid. activation, % at 6.8 µM. 370,000 compounds, 1.4% hits. AID 652067;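 active means activation above the mean of all tested compounds plus 3 SD, cut at about 5.5% in these data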
AHR act = activates the human aryl hydrocarbon receptor; P35869; AHR-responsive luciferase reporter cells, luminescence; activation, % at 5 µM; 320,000 compounds, 2.5% hits; AID 2796; in the data active means activation above about 47%
hgDAF12 ag = hgDAF-12 agonism, confirmation assay | shares compounds with hgDAF-12 ag | HEK293 GAL4-hgDAF12 luciferase reporter, agonist mode; percent of butyrate response | activation, % at 6.8 µM | 3,300 compounds, 80% hits;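 active means mean activation over triplicate wells above the hit cutoff derived from the earlier primary screen, cut at about 11% in these data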
LXRb DAF12 ctr = activates human LXR-beta, counter-screen for DAF-12 agonists | AID 743051 | shares compounds with hgDAF-12 ag | 3,300 tested, under 10 active | activation, % at 6.8 µM | HEK293 Gal4-LXR luciferase reporter, 24 h;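 active means mean activation of the triplicate above a set limit carried over from the primary screen, none filed active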
Target sequence (P55055 whole entry, looked up, the tested form may be a part): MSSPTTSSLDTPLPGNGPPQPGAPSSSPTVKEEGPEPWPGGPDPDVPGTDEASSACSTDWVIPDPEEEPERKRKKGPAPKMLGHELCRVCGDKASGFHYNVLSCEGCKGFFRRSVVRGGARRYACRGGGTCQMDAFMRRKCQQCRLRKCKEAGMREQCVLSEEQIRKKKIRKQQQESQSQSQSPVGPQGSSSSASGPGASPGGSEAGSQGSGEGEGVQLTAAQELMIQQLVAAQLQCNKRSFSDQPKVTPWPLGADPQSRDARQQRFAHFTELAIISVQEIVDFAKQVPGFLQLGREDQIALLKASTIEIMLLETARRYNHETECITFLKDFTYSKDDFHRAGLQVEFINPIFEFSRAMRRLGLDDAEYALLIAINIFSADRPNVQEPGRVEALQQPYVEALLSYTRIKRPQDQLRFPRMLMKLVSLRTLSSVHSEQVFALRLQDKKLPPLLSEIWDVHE
Of the large screens only hits and unclear results are named; the others gave an inactive call (follow-up assays come after a bar, where shown). Compounds with a hit are over-represented: about 5.7% of the library has one in this group of screens.

O=C(COc1ccccc1)NNC(=O)c1cccs1	none
COC(=O)c1c(C(=O)OC)c(-c2ccccc2)n2c1CS(=O)C2 (configuration not stated)	none
NC(=O)c1cc2nc(-c3ccco3)cc(C(F)(F)F)n2n1	none
O=C(O)/C=C/C(=O)NNC(=O)c1ccc(Cl)cc1Cl	none
Cc1ccc(-c2onc3ccc(Cl)cc23)cc1	none
COc1cc(OC)cc(C(=O)N[C@H](C(=O)Nc2cc(C)cc(C)c2)C(C)C)c1	none
Cc1ccc(OC(=O)c2ccc3nc(C)sc3c2)cc1	hgDAF-12 ag 15 (no result: DAX1 inh-2) | hgDAF12 ag 17 | LXRb DAF12 ctr inactive
Cc1cnc(NC(=O)C2CCCO2)s1 (configuration not stated)	hgDAF-12 ag 15 | hgDAF12 ag inactive | LXRb DAF12 ctr inactive
COC(=O)[C@H](C)NC(=O)c1cc2c(cn1)[nH]c1ccccc12	none
CNC(=O)c1ccsc1NC(=O)CCS(=O)(=O)c1ccccc1	none
O=C(O)CCS(=O)(=O)c1ccccc1Cl	hgDAF-12 ag 17 | hgDAF12 ag inactive | LXRb DAF12 ctr inactive
COC(=O)C1C(O)=C(C=Nc2ccc3ccccc3c2)C(=O)CC1(C)C (configuration not stated)	none
O=C(Nc1ccc(NC(=O)C2CC2)cn1)c1ccccc1	hgDAF-12 ag 16 | hgDAF12 ag 13 | LXRb DAF12 ctr inactive
Fc1ccccc1-c1nc2ccccc2[nH]1	DAX1 inh-2 4.9, hgDAF-12 ag 15 | hgDAF12 ag 12 | LXRb DAF12 ctr inactive
O=C(Nc1ccc(NC(=O)c2cccs2)cn1)c1ccccc1	hgDAF-12 ag 16 | hgDAF12 ag 15 | LXRb DAF12 ctr inactive
c1ccc2c(c1)c1ccccc1n2CN1CCOCC1	none
O=[N+]([O-])c1ccc(O)c(/C=N/Nc2ccccc2Cl)c1	hgDAF-12 ag 16 | hgDAF12 ag inactive | LXRb DAF12 ctr inactive
Cc1ccc(C(=O)c2coc3ccc(O)c(Cl)c23)cc1	DAX1 inh-2 6.5, hgDAF-12 ag 17 | hgDAF12 ag 13 | LXRb DAF12 ctr inactive
Cc1cc2nc(-c3cccc(Cl)c3)c(CC3CCCCC3)n2c(C)c1Br	none (no result: DAX1 inh-2, AHR act)
COc1ccc(CN2CCOCCOCCOCCOCC2)cc1	none
Cc1ccc(N=Cc2c(O)[nH]c3ccccc23)c([N+](=O)[O-])c1	DAX1 inh-1 4.1, hgDAF-12 ag 15 | hgDAF12 ag 12 | LXRb DAF12 ctr inactive
O=C(COc1ccc(Br)cc1Cl)NC(=S)N1CCc2ccccc21	ssDAF12 agonist 1.0, hgDAF-12 ag 13, hcDAF12 agonist 6.2 | hgDAF12 ag inactive | LXRb DAF12 ctr inactive
COC(=O)c1ccc2nc(NC(=O)C(C)C)sc2c1	hgDAF-12 ag 14 | hgDAF12 ag 15 | LXRb DAF12 ctr inactive
CCOC(=O)c1ccc2nc(NC(C)=O)sc2c1	hgDAF-12 ag 14 | hgDAF12 ag 13 | LXRb DAF12 ctr inactive
O=C(Nc1ccc2c(c1)OCCO2)c1ccc(Cl)c(Cl)c1	DAX1 inh-2 7.0, hgDAF-12 ag 15 | hgDAF12 ag 17 | LXRb DAF12 ctr inactive
COc1ccc(C(=O)Nc2cc(C)on2)c(OC)c1	hgDAF-12 ag 15 | hgDAF12 ag 13 | LXRb DAF12 ctr inactive
C/C(CC(=O)Nc1ccc(Cl)cc1Cl)=N\NC(=O)C(=O)NCCO	none
Cc1nc(Nc2cccc(Cl)c2)c2oc3ccccc3c2n1	none
CC(C)CCN1CCN(Cc2cc(F)ccc2-n2cccn2)CC1CCO (configuration not stated)	none
CC(=O)c1ccc(NC(=S)NCCc2cccc(Cl)c2)cc1	hgDAF-12 ag 17 | hgDAF12 ag 12 | LXRb DAF12 ctr inactive
O=C(N[C@H](Cc1ccccc1)C(=O)NCCCc1ccccc1)[C@H]1O[C@@H](n2ccc(=O)[nH]c2=O)[C@H](O)[C@@H]1O	none (no result: DAX1 inh-2, AHR act)
O=C(Nc1ccc2c(c1)OCCO2)c1ccc2nccnc2c1	DAX1 inh-1 4.3, hgDAF-12 ag 15 | hgDAF12 ag 15 | LXRb DAF12 ctr inactive
